The record followed here is PubChem BioAssay.

Assay [1] deals with Aerobactin synthetase IucA (Klebsiella pneumoniae). The assay is described as follows: inhibition of K. pneumoniae IucA enzyme – biochemical, Tocris library, absorbance (AID 1345561; call rule not given here;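 further: 100% = enzyme without compound and 0% = no enzyme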). Conditions: purified IucA enzyme assay, absorbance (OD) read-out; stronger effect = lower value;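 tested at 8 µM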.
A short description of assay [2]: viability loss with induced miR-34 in A549 – imaging, A549 dox-inducible miR-34, nuclei and caspase counts, primary screen (AID 1347080). Conditions: A549 miR-34 inducible, Hoechst nuclei count, 48 h.
The target in assay [3] is Mitogen-activated protein kinase 7 (Homo sapiens) (UniProt Q13164). The assay can be described thus: Gal4-ERK5 driven luciferase induction – cell-based, HTS, primary screen (AID 1508626;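 active means luciferase signal above three times the same-plate solvent-only control wells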;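 further: luciferase driven by Gal4-ERK5 fusion binding five Gal4 sites before minimal TATA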). Conditions: HeLa Gal4-ERK5 transactivation, 18 h, at 5 µM, stronger effect = higher value.
The nature of assay [4]: galactose survival enhancers in mitochondrial complex I cybrids – cell-based, galactose medium, ATP luminescence, primary screen (AID 1645843;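 active means z-score of at least 1.8 in each of two replicates, scored against plate mean and spread of sample wells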;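 further: positive z means more ATP and so rescue of galactose-driven cybrid death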). As to conditions: complex I mutant cybrid cells, 72 h, stronger effect = higher value.
Assay [5] is described as follows: MELAS cybrid and Rieske KO viability enhancers – cell-based, MELAS cybrids, Rieske KO mouse fibroblasts, CellTiter-Glo, primary screen (AID 1508586;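 active means mean z-score across replicates of 1.96 or higher in either the MELAS or the Rieske mutant cell line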;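 further: z relative to plate mean and SD of compound and empty wells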). Conditions: low glucose.
Assay [6] concerns Hepatitis C virus NS3 helicase. The assay is described as follows: blockers of NS3h binding to ssDNA – biochemical, fluorescence polarization, LOPAC1280 library, primary screen (AID 687035; in the data active means inhibition above about 37%). Conditions: Purified HCV NS3 helicase, Cy5-dT15 ssDNA binding fluorescence polarization; stronger effect = higher value; concentration not given here. Background: In fluorescence polarisation assays a small probe gives low polarisation when free and higher when bound to something large.

A short description of assay [7]: compounds altering Cy5-DNA-NS3h complex signal – biochemical, LOPAC1280, artefact control for HCV NS3 helicase inhibitor project (AID 687037; call rule not given here). Conditions: Cy5-DNA-NS3h complex fluorescence interference counterscreen.
The nature of assay [8]: chitosan synthesis blockers in C. neoformans – flow cytometry, Cibacron Brilliant Red staining (AID 1347148; call rule not given here;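 further: compound exposure lasted three days at 37 degrees C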). As to conditions: Cryptococcus neoformans chitosan, stronger effect = lower value; at 10 µM unless noted. In general terms: In flow cytometry, cells or beads pass a laser one at a time.
A short description of assay [9]: blockers of cellular phospholipid synthesis – cell-based, LOPAC library, screen 4, primary screen (AID 1347384; call rule not given here). As to conditions: animal cells, phospholipid biosynthesis inhibition screen; at 10 µM.
The mark [10] stands for this setting: stronger effect = lower value, cell number ratio, induced over uninduced.
Where [11] appears, read: measured here: relative caspase fold change +Dox/-Dox.
[12] abbreviates: measured here: total cells with miR-34 induction, stronger effect = lower value.
[13] abbreviates: measured here: total cells without miR-34 induction.
Where [14] appears, read: MELAS cybrid survival, CellTiter-Glo 48 h, stronger effect = higher value.
Setting [15] is: Rieske KO mouse fibroblast survival, CellTiter-Glo 72 h.

Values joined by “and” are separate entries in the source; they are usually repeats but may differ in a detail not shown here. Identical values can stand only once. Active and inactive are the calls of the source.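 How the source made its calls, unless noted: active means compounds whose cell count with miR-34 switched on is under 0.7 times the count with it off; inactive means the rest.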

Mitogen-activated protein kinase 7 (Homo sapiens), sequence (Q13164 whole entry, looked up, the tested form may be a part): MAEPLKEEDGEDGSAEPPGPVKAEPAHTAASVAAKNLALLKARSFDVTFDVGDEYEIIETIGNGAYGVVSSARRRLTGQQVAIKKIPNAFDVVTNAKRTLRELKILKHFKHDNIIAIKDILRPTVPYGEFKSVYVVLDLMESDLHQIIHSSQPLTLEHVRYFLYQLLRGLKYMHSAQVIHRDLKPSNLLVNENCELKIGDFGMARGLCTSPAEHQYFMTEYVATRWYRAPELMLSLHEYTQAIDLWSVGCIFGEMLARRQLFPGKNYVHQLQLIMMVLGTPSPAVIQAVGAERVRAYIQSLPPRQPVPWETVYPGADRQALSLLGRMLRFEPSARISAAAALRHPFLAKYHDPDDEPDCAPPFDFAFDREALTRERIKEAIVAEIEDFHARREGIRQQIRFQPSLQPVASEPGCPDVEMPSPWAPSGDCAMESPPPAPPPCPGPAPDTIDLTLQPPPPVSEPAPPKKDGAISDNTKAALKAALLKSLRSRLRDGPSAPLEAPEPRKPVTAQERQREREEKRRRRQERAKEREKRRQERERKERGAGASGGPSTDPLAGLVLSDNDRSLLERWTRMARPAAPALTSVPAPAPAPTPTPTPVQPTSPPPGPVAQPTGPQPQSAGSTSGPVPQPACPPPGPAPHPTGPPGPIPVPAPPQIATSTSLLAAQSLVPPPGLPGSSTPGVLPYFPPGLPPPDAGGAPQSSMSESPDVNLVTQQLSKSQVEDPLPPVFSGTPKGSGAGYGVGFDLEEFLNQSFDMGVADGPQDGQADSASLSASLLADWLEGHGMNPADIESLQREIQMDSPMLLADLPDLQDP

`CC(=O)O[C@@H]1C[C@H]2C(C)(C)C(=O)C=C[C@]2(C)[C@H]2CC[C@@]3(C)[C@H](c4ccoc4)OC(=O)[C@H]4O[C@]43[C@@]21C`: the remaining activity (in general, the signal under treatment as a percentage of the control signal) in assay [1] is 103% (inactive). Also, the fold change in [2] (setting [10]) is 0.935 (inactive); in assay [2] (setting [11]), 1.22. Besides, the values for the cell count in assay [2] (setting [12]) and in assay [2] (setting [13]) were 4410 and 4720, respectively. Further, in assay [3], the luciferase signal is 96 AU (inactive). Besides, the z-score in [4] is -0.435 (inactive).

On to `Cc1cc2nc3c(=O)[nH]c(=O)nc-3n(C)c2cc1C=O`, for which the remaining activity in assay [1] was 110% (inactive). Moreover, the values for the fold change in [2] (setting [10]) and in assay [2] (setting [11]) were 1.04 (inactive) and 1.31, respectively. In addition, the cell count was determined as 8790 in assay [2] (setting [12]) and 8430 in assay [2] (setting [13]). The z-score in [4] is -0.69 (inactive).

`NC(Cn1ccc(=O)n(Cc2ccccc2C(=O)O)c1=O)C(=O)O` (stereo unspecified): the remaining activity in assay [1] is 98.2% (inactive). Also, the results for the fold change in assay [2] (setting [10]) and in assay [2] (setting [11]) were 0.925 (inactive) and 1.4, respectively. In addition, the cell count in [2] (setting [12]) came to 8950; in [2] (setting [13]), 9680. Moreover, the z-score in [4] is 0.13 (inactive).

Regarding `Cc1noc(NS(=O)(=O)c2cccc3c(N(C)C)cccc23)c1C`, in assay [1], the remaining activity was 116% (inactive). For the same compound, the fold change in assay [2] (setting [10]) is 0.967 (inactive); in [2] (setting [11]), 0.84. The results for the cell count in assay [2] (setting [12]) and in assay [2] (setting [13]) were 8350 and 8630, respectively. In addition, the z-score in assay [4] was -0.135 (inactive).

Turning to `NC(=O)c1sc(-c2ccsc2)cc1N`, the remaining activity in assay [1] was 88.4% (inactive). In addition, the fold change in [2] (setting [10]) is 0.841 (inactive) and 0.869 (inactive); in assay [2] (setting [11]), 0.888 and 1.88. In addition, the cell count in [2] (setting [12]) is 8280 and 7870; in assay [2] (setting [13]) it was 9850 and 9060. The z-score is -0.221 (inactive) in [5] (setting [14]), -0.163 in assay [5] (setting [15]) and 0.36 (inactive) in assay [4].

Regarding `O=C(CCCCCN1C(=O)c2cccc3cccc(c23)C1=O)NO`, the remaining activity in [1] was 87.2% (inactive). The fold change in [2] (setting [10]) is 0.869 (inactive) and 1.23 (inactive); in assay [2] (setting [11]), 0.881 and 1.17. For the same compound, the cell count was 1710 and 2290 in assay [2] (setting [12]); 1970 and 1860 in assay [2] (setting [13]). Besides, the z-score is 1.18 (inactive) in assay [5] (setting [14]), 1.2 in assay [5] (setting [15]) and -0.53 (inactive) in [4].

Turning to `CCCCCCCC/C=C\CCCCCCCC(=O)N[C@@H](CO)Cc1ccc(O)cc1`, the remaining activity in assay [1] is 129% (inactive). Moreover, the fold change in assay [2] (setting [10]) was 0.903 (inactive) and 0.933 (inactive); in assay [2] (setting [11]) it was 1.11 and 0.626. Moreover, the cell count in assay [2] (setting [12]) was 5590 and 5540; in [2] (setting [13]), 6200 and 5940. Also, the z-score in [4] was -0.83 (inactive).

Take `C1CCC(N=C(NC23CC4CC(CC(C4)C2)C3)N2CCOCC2)CC1`: the inhibition (usually the change of the read-out against control, counted positive when it falls) in assay [6] was -4% (inactive). Further, the fluorescence ratio (interference) in assay [7] is 1 (inactive). The remaining activity in assay [1] is 116% (inactive). For the same compound, the fold change in assay [2] (setting [10]) is 0.989 (inactive); in [2] (setting [11]), 0.888. Moreover, the cell count in [2] (setting [12]) was 8260; in assay [2] (setting [13]), 8350. The fold fluorescence in assay [8] is 11.7 [at 130.9 µM] (inactive). Moreover, the z-score in assay [4] was -0.33 (inactive).

`NS(=O)(=O)c1cccc2c1c([N+](=O)[O-])cc1[nH]c(=O)c(=O)[nH]c12`: the remaining activity in assay [1] is 96.2% (inactive). In addition, the fold change in [2] (setting [10]) is 0.919 (inactive); in [2] (setting [11]) it was 0.625. Further, the cell count came out at 8900 in assay [2] (setting [12]) and 9680 in assay [2] (setting [13]). Also, the compound was classed as inactive in assay [9]. The z-score in assay [4] is -0.025 (inactive).

Turning to `O=C1C(=O)N(Cc2ccc(Cl)c(Cl)c2)c2ccccc21`, in [1], the remaining activity is 89.3% (inactive). In addition, the fold change in assay [2] (setting [10]) is 0.946 (inactive) and 0.932 (inactive); in [2] (setting [11]) it was 0.72 and 1.49. For the same compound, the cell count is 8180 and 7960 in [2] (setting [12]); 8650 and 8540 in assay [2] (setting [13]). Besides, the z-score is -0.161 (inactive) in assay [5] (setting [14]), -0.14 in [5] (setting [15]) and -0.685 (inactive) in assay [4].
